Test results reported in PubChem BioAssay AID2284368 (EPA ToxCast).
Results filed as inconclusive are left out. Activity calls are given as the source filed them. How the source made its calls: active means hit-call score of the fitted dose curve at least 0.9, where 1 is the maximum; inconclusive means response in the unintended direction; inactive means score below 0.9.

Target: Estrogen receptor (Homo sapiens) (UniProt P03372)
Assay: ATG_hERa_EcoTox2: Attagene TRANS-FACTORIAL EcoTox-2 HepG2 Assay for human Estrogen Receptor (ER)
Protocol: ATG_EcoTox2 is a cell-based, multiplexed assay created by modifying the existing Attagene TRANS-FACTORIAL system to include a panel of nuclear receptors from some or all the following species: human (Homo sapiens), african clawed frog (Xenopus laevis), rainbow trout (Oncorhynchus mykiss), japanese medaka (Oryzias latipes), and zebrafish (Danio rerio). The ECOTOX2-FACTORIAL format uses HepG2, a human liver cell line, with measurements taken at 24 hours after chemical dosing in a 24-well plate. ATG_hERa_EcoTox2 is one of 29 assay components measured or calculated from the ATG_EcoTox2 assay. It is designed to make measurements of mRNA induction, a form of inducible reporter, as detected with fluorescence intensity signals by Reverse transcription polymerase chain reaction (RT-PCR) and Capillary electrophoresis technology.The assay endpoint ATG_hERa_EcoTox2 was analyzed in the positive analysis fitting direction relative to DMSO as the negative control and baseline of activity. Using a type of inducible reporter, measures of mRNA for gain-of-signal activity can be used to understand the reporter gene at the transcription factor-level as they relate to the gene ER. Furthermore, this assay endpoint can be referred to as a primary readout, because this assay has produced multiple assay endpoints where this one serves a reporter gene function. To generalize the intended target to other relatable targets, this assay endpoint is annotated to the nuclear receptor intended target family, where the subfamily is steroidal.
Human liver HepG2 cells are transiently transfected with multiple reporter transcription units (MRTUs) in 6-well plates using FuGene 6 reagent (Roche; 3 ml FuGene/1 mg DNA). The MRTU constructs are regulated by a cis-regulating element (promoter). Each RTU expresses a GAL4-UAS that regulates the transcription of a nearby target reporter gene sequence. A major difference between the CIS and TRANS system is that in CIS activities of endogenous TFs are measured, whereas the TRANS assay evaluates changes in activities of exogenous, chimeric NR-Gal4 proteins. […] At the end of 24 hour incubation, total RNA was isolated using TriZol reagent (Invitrogen). The isolated RNA is then reverse-transcribed using oligo(dT) primer and Mo-MLV reverse transcriptase (Invitrogen) with DNAse I (Ambion) treatment for 30 min. The one-tenth of the produced cDNA was amplified by PCR using Taq DNA polymerase (Invitrogen) and two reporter sequence-specific primers. The PCR products were fluorescently labeled by primer extension with 6-arboxyfluorescein (6-FAM) 5'-labeled reporter sequence-specific primer (2 min at 95 C, 20 s at 68 C and 10 min at 72 C) and these products were digested with 5U of HpaI (New England Biolabs) for 2h at 37 C. The fragments were purified using Qiaquick PCR columns (Qiagen), analyzed on an ABI 3130xL genetic analyzer (Applied Biosystems) with peak positions identified by using a set of X-rhodamine (ROX)-labeled MapMarker1000 molecular weight standards (BioVentures). The raw capillary electrophoresis data was processed using Attagraph software (Attagene).

Sequence of Estrogen receptor (Homo sapiens) (P03372 whole entry, looked up): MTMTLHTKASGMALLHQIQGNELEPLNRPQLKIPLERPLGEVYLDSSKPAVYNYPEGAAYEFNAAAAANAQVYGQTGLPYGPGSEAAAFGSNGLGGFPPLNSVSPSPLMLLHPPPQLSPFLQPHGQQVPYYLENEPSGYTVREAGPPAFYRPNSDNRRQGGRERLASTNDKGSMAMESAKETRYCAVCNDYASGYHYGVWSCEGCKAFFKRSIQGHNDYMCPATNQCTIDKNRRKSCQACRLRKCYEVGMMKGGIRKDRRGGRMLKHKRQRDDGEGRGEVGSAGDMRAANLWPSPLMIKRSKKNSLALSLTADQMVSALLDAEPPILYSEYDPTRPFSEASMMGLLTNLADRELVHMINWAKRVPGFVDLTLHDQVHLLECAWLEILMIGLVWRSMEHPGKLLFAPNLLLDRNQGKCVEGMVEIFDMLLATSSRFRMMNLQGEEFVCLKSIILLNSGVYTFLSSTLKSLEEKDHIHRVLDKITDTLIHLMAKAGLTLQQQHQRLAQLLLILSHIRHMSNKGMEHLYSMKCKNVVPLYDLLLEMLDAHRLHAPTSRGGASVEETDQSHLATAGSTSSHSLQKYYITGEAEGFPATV

| SMILES | AC50 | outcome |
| --- | --- | --- |
| CC(c1cc2ccccc2s1)N(O)C(N)=O (stereo unspecified) | 50 µM (active) |  |
| C=C(c1ccc(C(=O)O)cc1)c1cc2c(cc1C)C(C)(C)CCC2(C)C |  | inactive |
| CC(C)OC(=O)C(C)(C)Oc1ccc(C(=O)c2ccc(Cl)cc2)cc1 |  | inactive |
| CC(C)(Oc1ccc(C2CC2(Cl)Cl)cc1)C(=O)O (stereo unspecified) |  | inactive |
| Cc1c(C)c2c(c(C)c1O)CCC(C)(COc1ccc(CC3SC(=O)NC3=O)cc1)O2 (stereo unspecified) |  | inactive |
| CC(C)(Oc1ccc(CCNC(=O)c2ccc(Cl)cc2)cc1)C(=O)O | 122 µM (active) |  |
| CN(CCOc1ccc(CC2SC(=O)NC2=O)cc1)c1ccccn1 (stereo unspecified) |  | inactive |
| Cc1ccc(C)c(OCCCC(C)(C)C(=O)O)c1 | 50 µM (active) |  |
| Cc1cccc(Nc2cc(Cl)nc(SCC(=O)O)n2)c1C |  | inactive |
| C[C@@H]1C[C@H]2[C@@H]3CCC4=CC(=O)C=C[C@]4(C)[C@@]3(F)[C@@H](O)C[C@]2(C)[C@@]1(O)C(=O)COP(=O)(O)O |  | inactive |
| C[C@]12C=CC(=O)C=C1CC[C@@H]1[C@@H]2C(=O)C[C@@]2(C)[C@H]1CC[C@]2(O)C(=O)CO | 29.2 µM (active) |  |
